# Hit rate of the full screen: of about 130,000 compounds, about 1,200 (0.92%) were called active.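 Rule for the calls: active = inhibition above the mean plus 3 SD, with well images judged a real hit on visual review (cut at about 60% in these data, passing the limit was not always enough); inconclusive = inhibition over the cutoff but images rejected on review; inactive = inhibition not above the cutoff.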 Shown is part of a subset that was picked to be rich in actives.
# Test: insulin gene promoter suppression in islet cells – imaging, TRM-6 cells (human fetal islet line), eGFP reporter, cell count, primary screen (AID 1273;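 for normalized cell count: cells exposed to compound for 48 h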)
# Settings: at 2 µM, reporter expression induced with tamoxifen; inhibition: stronger effect = higher value; normalized cell count: measured here: cell count, toxicity
SMILES,inhibition,normalized cell count
CN1CCN(C(=O)CCc2ncc(C(F)(F)F)cc2Cl)CC1,9.09% (inactive),150%
OC(c1nnc(-c2ccccc2)o1)c1cccs1 (configuration not stated),75% (active),106%
Cc1cnc(C(=O)OCC(=O)Nc2ccc(Cl)cc2Cl)cn1,81.5% (active),20%
CC(=O)c1ccc(N2CCN(S(=O)(=O)c3c(C)[nH]c(=O)[nH]c3=O)CC2)cc1,-10% (inactive),114%
COCCNC(=S)N1CCC(NC(=O)C23CC4CC(CC(C4)C2)C3)CC1,21.4% (inactive),106%
COCC(=O)Nc1cc(C(=O)OC)cc(C(=O)OC)c1,12.8% (inactive),127%
CCCCNC(=O)N1CCN(S(C)(=O)=O)CC1,-42.9% (inactive),86.1%
Cc1ccc(NC(=O)N2CCC(c3nc4c(nnn4Cc4c(F)cccc4Cl)c(=O)[nH]3)CC2)cc1,6.25% (inactive),107%
c1ccc(C2=Nc3cccc4cccc(c34)N2)cc1,-73.5% (inactive),133%
O=C(NNc1cc(Cl)ccc1Cl)c1cccnc1Cl,11.1% (inactive),114%
COc1ccc(Cn2nnc3c(=O)[nH]c(C4CCN(C(=O)c5ccccc5Cl)CC4)nc32)cc1,72.7% (active),34.3%
Cc1nnsc1C(=O)N/N=C/c1cccc(C(F)(F)F)c1,-86.7% (inactive),39.6%
Cc1nc(NC(=O)CN(C)S(=O)(=O)c2ccc(Cl)cc2)sc1C,80% (active),67.9%
Cc1cc(C#N)c(SCC(N)=O)nc1-c1ccc(F)cc1,14.3% (inactive),121%
COc1cc(C(=O)NCc2ccc(-n3cccc3)cc2)cc(OC)c1OC,46.1% (inactive),69%
O=C(NCC1CCCO1)C(C(=O)c1ccccc1)n1cc(Cl)ccc1=O (configuration not stated),-40% (inactive),104%
Cn1c(N)c(C(=O)COC(=O)c2cnc(Cl)c(Cl)c2)c(=O)n(C)c1=O,-42.9% (inactive),106%
O=C(CCN1C(=O)c2ccccc2C1=O)NCCCn1ccnc1,-16.7% (inactive),84.2%
NC(=O)c1ccc(CN2CCC(Cc3ccccc3)CC2)cc1,-347% (inactive),40.1%

SMILES,inhibition,normalized cell count
CCOC(=O)c1cc2ccccc2nc1C,57.1% (inactive),47.1%
O=C(O)CSc1nnc(-c2ccc3c(c2)OCO3)n1-c1ccccc1,15% (inactive),96.8%
NC(=O)Cc1nc2scc(-c3ccc(Cl)cc3)c2c(=O)[nH]1,5.88% (inactive),114%
Cc1ccc(O/C=C2\OC(=O)c3ccccc32)cc1,81.2% (active),93%
CN(C)CCNC(CC(=O)Nc1ccc(Cl)c(Cl)c1)C(=O)O (configuration not stated),44.2% (inactive),104%
CCCCCN1CC(O)=C(c2ccccc2)C1=N,9.59% (inactive),61.8%
CCN1CCN(c2ccc(NC(=O)c3cnccn3)cc2)CC1,-35.7% (inactive),74.9%
C#CCOCCOCCOCCNc1nc(N2CCN(C(=O)[C@H](C(C)C)n3cc(CCO)nn3)CC2)nc(N2CCN(C(=O)[C@H](C(C)C)n3cc(CCO)nn3)CC2)n1,50% (inactive),117%
Cc1ccccc1NC(=O)c1nn(-c2ccc(F)c(F)c2)ccc1=O,25% (inactive),93.8%
N/C(=N\OC(=O)N1c2ccccc2Sc2ccccc21)c1ccc(Br)cc1,79.3% (active),124%
S=C(NCc1cccnc1)Nc1ccc(Cl)cc1Cl,-31.6% (inactive),122%
COC(=O)C(NS(=O)(=O)c1ccc(F)cc1)c1ccccc1 (configuration not stated),-16.3% (inactive),140%
COc1cc(NC(=O)COC(=O)c2cnc(C)cn2)c(C)cc1[N+](=O)[O-],27.3% (inactive),90.4%
Cc1ccc(C(=O)Cn2cccn2)cc1,-62.5% (inactive),90.7%
COc1ccc(S(=O)(=O)Nc2c(C)n(C)n(-c3ccccc3)c2=O)cc1,22.7% (inactive),104%
CC(=O)c1cccc(NC(=O)N2CCCC2C(=O)NCCc2ccccc2)c1 (configuration not stated),82.1% (active),27.6%
COCCNC(=O)NC(=O)COC(=O)C1(c2ccc(Cl)cc2)CC1,38.9% (inactive),75.1%
CCSc1nnc(NC(=O)c2ccc(C)cc2)s1,-38.7% (inactive),45.1%
COc1ccc(OC)c(Cc2nnc(CCC(=O)NC3CCCC3)o2)c1,11.1% (inactive),95.3%

SMILES,inhibition,normalized cell count
COc1cc(NC(=O)c2cccs2)ccc1NC(=O)c1ccccc1Cl,20% (inactive),118%
CN1C(=O)C(CC(=O)Nc2ccccc2)S/C1=N/c1nccs1 (configuration not stated),-107% (inactive),120%
O=C1CCC(C(=O)Nc2ccc(OC(F)F)cc2)N1 (configuration not stated),72.7% (active),73.3%
Cc1ccc(O)c(CCc2ccccc2)n1,91.9% (active),94.3%
COC(=O)C1=C(C)N(C)C(=S)NC1c1cc(OC)ccc1OC (configuration not stated),23.1% (inactive),118%
Cc1cccc(N2CC(C)Cn3c2nc2c3c(=O)n(CC(=O)OCc3ccccc3)c(=O)n2C)c1 (configuration not stated),87.5% (active),63.7%
S=C(Nc1ccc2c(c1)OCO2)N1CCCC1,-79% (inactive),73.4%
O=C(CSc1nnc(-c2cccs2)n1Cc1ccco1)c1ccc2c(c1)OCO2,17.6% (inactive),96.9%
Cc1ccc2nc(Nc3ncc4c(n3)CC(C)(C)CC4=O)nc(C)c2c1,-25% (inactive),96.8%
Cc1nn2c3cc(N4CCOCC4)ccc3nc2c2ccccc12,-63.5% (inactive),79.7%
COc1ccc(N2CCN(c3ccc([N+](=O)[O-])cc3Cl)CC2)cc1,7.69% (inactive),106%
COC(=O)c1ccc(CN(c2ccccc2OC)S(=O)(=O)c2cccs2)o1,7.89% (inactive),71.6%
CCc1nnc(NS(=O)(=O)c2ccc(NC(=S)NC(=O)c3cccs3)cc2)s1,-11.1% (inactive),96.4%
O=[N+]([O-])c1ccc(N2CCNCC2)cc1NCc1cccnc1,66.7% (active),150%
CCN(CC)CCNC(=O)c1sc2ncn(CC(=O)Nc3ccc(C)c(Cl)c3)c(=O)c2c1C,-14.3% (inactive),89.6%
Cc1nn(CC#N)c(=O)n1N(C)c1ncc(C(F)(F)F)cc1Cl,30% (inactive),84.4%
O=C(Nc1ccc(F)cc1)N1CCCC(c2nc3c(nnn3Cc3ccccc3Cl)c(=O)[nH]2)C1 (configuration not stated),-42.9% (inactive),122%
CCN(/N=C/c1ccc(N(C)C)cc1)c1nc2ccccc2[nH]1,86.7% (active),159%
